In all, about 190,000 compounds went through this assay and about 810 (0.43%) were called active. The full list was thinned out, with actives kept by preference. Values without a mark were called inactive. Cut-off read from the data, not from the text of the source: active = inhibition above about 50%; inactive = the rest.

For the assay, the target named is Mannose-6-phosphate isomerase (Homo sapiens) (UniProt P34949). Description: inhibitors of human PMI, primary screen, biochemical, fluorescence intensity, coupled assay (AID 1209).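 Note: plate controls were DMSO vehicle for no effect and wells lacking substrate for full effect.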 The note with it: purified PMI enzyme, at 20 µM, active compounds read high.
Sequence of Mannose-6-phosphate isomerase (Homo sapiens) (P34949 whole entry, looked up): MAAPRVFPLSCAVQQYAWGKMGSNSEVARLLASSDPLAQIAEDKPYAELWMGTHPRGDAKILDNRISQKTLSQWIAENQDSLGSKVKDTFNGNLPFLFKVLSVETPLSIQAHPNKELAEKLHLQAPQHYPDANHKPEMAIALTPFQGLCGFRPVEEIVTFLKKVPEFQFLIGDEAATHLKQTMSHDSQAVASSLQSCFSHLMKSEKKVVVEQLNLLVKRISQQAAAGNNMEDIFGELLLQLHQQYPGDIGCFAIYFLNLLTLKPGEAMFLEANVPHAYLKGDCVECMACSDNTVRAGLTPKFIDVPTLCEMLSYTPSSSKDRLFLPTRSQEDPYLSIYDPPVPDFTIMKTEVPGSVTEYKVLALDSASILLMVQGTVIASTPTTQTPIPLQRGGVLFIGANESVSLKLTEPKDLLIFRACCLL
For the molecule `O=C(COC(=O)CCOc1ccccc1)Nc1ncc(Cl)cc1Cl`, the inhibition (as a rule, the change of the read-out against control, counted positive when it falls) was -1%.

With `O=C(O)CN1C(=O)/C(=C/c2ccc(SCc3ccccc3)o2)SC1=S`, the inhibition was 85.2% (active).

Take `Nc1nncn1C(=O)CCCN1C(=O)c2ccccc2C1=O`: the inhibition is 5.4%.

Consider `CCN1/C(=N\N)c2cccc3cccc1c23`, for which the inhibition is -48%.

For `CN(C(=S)Nc1cccnc1)c1ccc(O)cc1`, the inhibition was 59.2% (active).

Take `O=C(Nc1ccc(N2CCCCCC2)cc1)c1ccccc1Cl`: the inhibition is 21.5%.

Take `O=C(Nc1ccccc1OC(F)F)c1ccc(F)cc1`: the inhibition is 109% (active).

On to `N#CCCn1cc(C(=O)O)c(-c2cc3ccccc3o2)n1`, for which the inhibition was -2.3%.

For the molecule `COCCNC(=O)NC1(C(F)(F)F)Oc2ccc(Cl)cc2O1` (centres undefined), the inhibition was 22.5%.

As for `COc1ccc(Nc2nc(N)nc(CSC(=S)N3CCOCC3)n2)cc1`, the inhibition was -8.7%.

Consider `O=C(NCC(O)c1ccc([N+](=O)[O-])cc1)c1cccc(S(=O)(=O)N2CCCC2)c1` (centres undefined), for which the inhibition is 7.8%.

As for `COc1ccc(/C=N\NC(=O)c2cccc([N+](=O)[O-])c2)cc1Cn1cc([N+](=O)[O-])cn1`, the inhibition was 10%.

`COC(=O)C1=C(C(=O)OC)SC(=C2C(=S)C(C)(C)N(C(=O)C3CC3)c3ccccc32)S1`: the inhibition is 71.6% (active).

On to `Cc1cc(C)n(C(=O)c2ccncc2)n1`, for which the inhibition was 6.1%.

`Cc1cc(N2CCOCC2)nc2ccc(NC(=S)N3CCCCC3C)cc12` (centres undefined): the inhibition is 52.4% (active).

Regarding `CN(C)c1cccc(C(=O)NCC2CCCO2)c1` (centres undefined), the inhibition was 9.2%.

As for `c1cc2c3c(cccc3c1)C(N1CCCCCC1)=N2`, the inhibition is 15.8%.

On to `Fc1ccc(C2=CC(c3ccco3)n3ncnc3N2)cc1` (centres undefined), for which the inhibition was -42.5%.

With `COc1cc(C(=O)Nc2ccc(C(C)=O)cc2)c(Br)c(OC)c1OC`, the inhibition is 2.4%.

Turning to `Cc1cnccc1CN(C)Cc1cn(C)nc1-c1ccc(Oc2ccccc2)cc1`, the inhibition is 14.4%.

For `OC1(c2ccccc2)CCN(Cc2ccccc2)CC1`, the inhibition is 57.2% (active).

On to `Cc1nc(NC(=O)c2ccccc2)sc1-c1csc(Nc2cccc(Cl)c2)n1`, for which the inhibition was 0.6%.

`COc1cc(C2CC(=O)N3CN(Cc4ccco4)CSC3=C2C#N)ccc1OCc1ccccc1` (centres undefined): the inhibition is 50% (active).

With `COc1ccc(/C=C(\C#N)C(=O)OCCNC(=O)c2ccncc2)cc1`, the inhibition is 67.7% (active).

On to `COc1cc(-c2nnco2)cc(OC)c1OC`, for which the inhibition was 15%.

On to `CC(=O)C1=C(c2ccccc2)NC(=S)NC1c1ccc(O)c(O)c1` (centres undefined), for which the inhibition is 44.9%.

Turning to `COc1cc(OC)cc(C(=O)NNC(=O)Cc2ccc(OC)c(S(=O)(=O)N3CCOCC3)c2)c1`, the inhibition was 2.7%.

Regarding `COc1cccc(C(=O)COc2ccc3ccc(=O)oc3c2)c1`, the inhibition was -1.6%.

With `COC(=O)C1=C(C(=O)OC)SC2(S1)C(C(=O)OC)=C(C(=O)OC)SC1=C2c2cccc(C)c2NC1(C)C`, the inhibition was 24.5%.

As for `CCCCNC(=O)c1sc(=S)n2c1[nH]c(=O)c1ccccc12`, the inhibition was 16.1%.

With `CCCCCCc1nc2c(=O)[nH]c3ccccc3c2o1`, the inhibition is 6.6%.

For the molecule `Cc1nc([N+](=O)[O-])nn1C12CC3CC(CC(Cl)(C3)C1)C2`, the inhibition is 4.8%.

As for `N=c1sccn1CC(=O)NCc1ccc(Cl)cc1Cl`, the inhibition was -8.6%.

As for `CC(C)CCOc1ccc(C(=O)NCCC(=O)N2CCOCC2)cc1`, the inhibition is 8.3%.

For `Fc1ccc(NC(=S)Nc2ccc3nccnc3c2)cc1`, the inhibition is 56.3% (active).

`Cc1ccc(C(=O)CSc2nc3cc(S(=O)(=O)N4CCOCC4)ccc3o2)cc1`: the inhibition is 25.2%.

For `Oc1ccc(/C=N/n2c(-c3ccco3)csc2=Nc2cccnc2)c(O)c1`, the inhibition was -1.6%.

On to `O=C(c1cnn2c(C(F)F)cc(C3CC3)nc12)N1CCCC1`, for which the inhibition is -5.5%.

For the molecule `CCN1CCc2c(C#N)c(N3CCCCC3)nc(NCc3ccccc3)c2C1`, the inhibition was 30.4%.

As to `Cc1cccc(NC(=O)C(=O)NCCc2c[nH]c3ccccc23)c1C`, the inhibition was 12.5%.

Take `Cc1nc(N2CCCCC2)c(C#N)c(C)c1[N+](=O)[O-]`: the inhibition was 1.3%.

For the molecule `CCOC(=O)c1c(C)oc2c1c(C=NCc1ccccn1)c(O)c1ccccc12`, the inhibition was 62.5% (active).

In the case of `CCCCN(C(=O)c1ccc(NC(=O)C(C)C)cc1)c1ccccc1`, the inhibition was 8.2%.

As to `Cc1ccc(NC(=O)c2ccc(Br)o2)cc1S(=O)(=O)N(C)C`, the inhibition is -19%.

In the case of `CCc1ccc(NC(=S)NCc2ccccc2)cc1`, the inhibition was -2.6%.

As to `O=C(OCn1nnc2ccccc2c1=O)C1COc2ccccc2O1` (centres undefined), the inhibition was 12.1%.

As for `COc1ccc(Cn2c(C(F)(F)F)ccc(C(N)=O)c2=O)cc1`, the inhibition was 4.9%.

On to `COC(=O)C1=NN(c2ccccc2)C2(S1)SC(C(C)=O)=C(C)N2c1ccccc1` (centres undefined), for which the inhibition was 9.2%.

On to `Cc1ccc(C(=O)NCc2ccccc2)c(F)c1F`, for which the inhibition is 5.5%.

In the case of `Cc1oc2c(c1C(=O)O)C(=O)c1ccccc1C2=O`, the inhibition was -55.2%.

For `Cc1cc(N=Cc2c(O)ccc3ccccc23)no1`, the inhibition is 43.9%.

As for `CC1=CC(C)(C)Nc2ccc(OC(=O)CN3C(=O)c4ccccc4C3=O)cc21`, the inhibition is 16.6%.

`CCCNS(=O)(=O)c1ccc(OCC(=O)Nc2ccccc2F)cc1`: the inhibition was -1.4%.

On to `COc1ccc(C2CN=NC23CCCc2ccccc2C3=O)cc1` (centres undefined), for which the inhibition is 3.1%.

As for `Cc1cc(C)n2cc(CSc3ccccn3)nc2n1`, the inhibition was -5.1%.

On to `CN(Cc1nc2ccccc2c(=O)[nH]1)CC(O)COCc1ccco1` (centres undefined), for which the inhibition was 11.4%.

As for `OCCC1CN(Cc2cnc(-c3cccc4ccccc34)nc2)CCN1C1CCCCC1` (centres undefined), the inhibition is 13.3%.

For `Cc1ccc(NC2=C/C(=N\S(=O)(=O)c3cccs3)c3ccccc3C2=O)c(C)c1`, the inhibition was 0.2%.

Turning to `C/C(CC(=O)N1CCN(C=O)CC1)=N\NC(=O)c1cc2ccccc2cc1O`, the inhibition is 84.9% (active).

`COc1ccc(C(c2sc3nc(C)nn3c2O)N2CCCCC2)cc1` (centres undefined): the inhibition is -1.5%.

On to `Cc1ccc(C)c(C(C)NC(=O)c2ccccc2Br)c1` (centres undefined), for which the inhibition was -5.5%.

For the molecule `COCCn1c(SCCN2CCCCC2)nc2ccccc2c1=O`, the inhibition was 3.5%.

Consider `CCNc1nc2[nH]c(=O)c3c(c2s1)OC(N)=C(C#N)C3c1ccc(C)cc1` (centres undefined), for which the inhibition was 54.6% (active).

For the molecule `CCC(O)c1c(-c2ccccc2)nn(C)c1Cl` (centres undefined), the inhibition is 1.3%.

(Values after PubChem BioAssay AID1209 (Sanford-Burnham Center for Chemical Genomics, 2008).)
